# Tests used:
# Format in all cases: functional
# Plasmodium falciparum [1] = experiment: GSK_TCMDC: Inhibition of Plasmodium falciparum 3D7 in whole red blood cells, using parasite LDH activity as an index of growth. Test compounds present at 2uM
# Plasmodium falciparum [2] = experiment: GSK_TCMDC: Inhibition of Plasmodium falciparum Dd2 in whole red blood cells, using parasite LDH activity as an index of growth. Test compounds present at 2uM
# HepG2 = experiment: GSK_TCMDC: Percent inhibition of human HepG2 cell line. Test compounds present at 10uM.
SMILES,Inhibition (Plasmodium falciparum [1]) [%],Inhibition (Plasmodium falciparum [2]) [%],Inhibition (HepG2) [%]
CCCC(C)NC(=O)[C@H](CC1CCCCC1)NC(=O)c1ccc(O)c(-c2cccc(C(F)(F)F)c2)c1 (stereo partly drawn),100,98,0
Cc1cc(N[C@@H](CC(C)C)C(=O)NCc2cccc(F)c2)nc(NCC2CCCCC2)n1.O=C(O)C(F)(F)F,99,70,3
Cc1cc(=NN=Cc2ccc(Cl)cc2)c2cc(F)ccc2[nH]1,100,98,6
Cc1cc(NS(=O)(=O)c2cccc(C(C)N3CCC(N4CCCC4)CC3)c2)ccc1C(C)C (stereo not drawn),100,53,30
COc1ccc2nccc([C@@H](O)CN3CCC(NC(=O)C(c4cc5ccccc5o4)N4CCN(C(c5ccccc5)c5ccccc5)CC4)CC3)c2c1 (stereo partly drawn),100,100,18
CCC(CC)N1C(=O)C(c2ccccc2)(c2ccccc2)N=C1N.O=CO,96,61,14
CN(CCCCNC(=O)c1cc2ccccc2[nH]1)C1CC2(CCN(C(=O)OC(C)(C)C)CC2)c2ccccc21 (stereo not drawn),86,75,12
CCc1n[nH]c(C(=O)Nc2cccc(N3CCCC3)c2)c1C,81,52,15
Oc1cc(NC[C@H]2CCC[C@@H]2NCc2cc(Br)cc(Br)c2)nc2ccccc12,100,45,21
COc1ccccc1C1CCN(C2CCC(NC(=O)c3cc(-c4ccc(Cl)cc4)cs3)CC2)CC1 (stereo not drawn),100,100,61
CN(C)CCCOc1c(C(C)(C)C)cc(-c2cc(C(C)(C)C)c(OCCCN(C)C)c(C(C)(C)C)c2)cc1C(C)(C)C,100,99,25
Cc1ccc(NC(=O)c2ccc3ncccc3c2)cc1OC1CCN(Cc2ccco2)C1.O=C(O)C(F)(F)F (stereo not drawn),86,42,9
CCCN(CCC)C(=S)N/N=C1/C(=O)Nc2ccccc21,97,86,28
CCCCc1ccc(NC(=O)Nc2ccc3c(c2)CCNCC3)cc1.Cl,95,43,16
O=c1nc(C=Cc2ccc(Br)cc2)oc2ccccc12,97,66,0
CCCCCCN1CCC(NCc2ccc(Cl)cc2)CC1.O=C(O)C(F)(F)F,98,9,19
c1ccc(CCNc2nc(NCC(c3ccccc3)c3ccccc3)c3nc[nH]c3n2)cc1,100,95,9
COc1ccc2nccc([C@@H](O)CN3CCC(NS(=O)(=O)c4cc5c(cc4Cl)SCC(=O)N5)CC3)c2c1.O=C(O)C(=O)O,88,0,5
Cl.N=C(N)c1cccc(OCCCOc2cccc(NC(=O)Nc3ccc([N+](=O)[O-])cc3)c2)c1,98,22,16
N#Cc1ccc(/C=C/C(=O)NCCCCCN2CCN(C(=O)Nc3ccc(Cl)c(C(F)(F)F)c3)CC2)cc1,94,0,42
CCn1c(-c2nonc2N)nc2c(-c3cccc(NC(=O)Nc4ccccc4Cl)c3)ncc(OCCCN)c21.O=C(O)C(F)(F)F,99,74,2

SMILES,Inhibition (Plasmodium falciparum [1]) [%],Inhibition (Plasmodium falciparum [2]) [%],Inhibition (HepG2) [%]
CC(C)c1ccc(CN2CCCCC(NC(=O)c3cc(-c4ccccc4F)cs3)C2)cc1.O=C(O)C(F)(F)F (stereo not drawn),99,84,18
CC1CN(CC(O)Cn2c3ccc(Br)cc3c3cc(Br)ccc32)CC(C)O1 (stereo not drawn),100,100,0
Cc1ccc(/C=C/C(=O)N2CCC(CCN3CCC(c4c[nH]c5ccccc45)CC3)CC2)cc1C,94,5,50
COc1ccc(CNC(=O)c2cnc3c(O)cccc3c2Nc2cccc(NC(=O)c3ccc(F)cc3)c2)cc1.O=C(O)C(F)(F)F,91,65,50
CC1(C)NC(N)=NC(=N)N1OCOc1cc(Cl)c(Cl)cc1Cl.Cl,96,98,66
C[C@@H](CC1CCCCC1)NCc1cccc(NS(=O)(=O)c2ccc(O)c(-c3ccno3)c2)c1.Cl,88,4,0
Cc1nnc2c(NC(=O)NC(C)C)cc3cc(-c4ccc(CN5CCCCC5)cc4)ccc3n12,87,8,70
COc1ccc(-n2c(=O)c3c(n4c(SC(C)C)nnc24)-c2ccccc2CC32CCCCC2)cc1,99,15,0
O=C(CCn1cncn1)N1CCCC(c2[nH]c3ccccc3c2-c2ccncc2)C1 (stereo not drawn),97,79,1
COc1cc(C(=O)NCCCN2CCN(c3cccc(Cl)c3)CC2)ccc1-c1cc2cc(Cl)c(Cl)cc2[nH]1,100,86,35
C[C@@H](Nc1nc(NCc2ccccc2)c2sccc2n1)c1ccccc1,91,75,31
O=C(Nc1cccc(-c2ccc(-c3nc4cc(C(F)(F)F)ccc4[nH]3)cc2)c1)c1ccncc1,100,90,79
COc1cc(C(=O)NC2CCN(Cc3ccccc3)CC2)ccc1-c1nc2c(Cl)cc(C(F)(F)F)cc2[nH]1,100,56,7
O=S(=O)(Nc1cccc(CCN2CCC(N3CCCCC3)CC2)c1)c1ccc(Oc2ccccc2)cc1,100,25,28
CCCN(CCC)CCCN(CCCN(CCC)CCC)c1cc(C)nc(Nc2ccc3cc(Br)ccc3c2)n1.Cl,98,99,99
Cc1cc(N[C@@H](Cc2ccccc2)C(=O)NCCc2ccccc2)nc(NCc2ccccc2C)n1.O=C(O)C(F)(F)F,99,85,37
COc1ccc(C2CCN(C#N)C2)cc1OC1CCCC1 (stereo not drawn),100,97,9
COc1ccc2nccc([C@@H](O)CN3CCC(NCc4ccc5c(c4)NC(=O)CS5)CC3)c2n1.O=C(O)C(=O)O,100,34,1
Cc1cc(OCCCN2CCC(NS(=O)(=O)c3cccc(Br)c3)CC2)c2ccccc2n1,95,28,28
COc1cc(C(=O)NCCCN2CCN(c3cc(Cl)ccc3OC)CC2)ccc1-c1nc2cc(Cl)c(Cl)cc2[nH]1,100,99,12
Br.N=C1c2ccccc2CN1CC(=O)c1ccc(Cl)c(Cl)c1,98,16,1

SMILES,Inhibition (Plasmodium falciparum [1]) [%],Inhibition (Plasmodium falciparum [2]) [%],Inhibition (HepG2) [%]
Cc1nc(N)nc(N)c1-c1ccc(Br)c([N+](=O)[O-])c1,95,2,64
CCOC(=O)c1nc(-c2ccccc2)[nH]c1NC(=S)NC1CCCCC1,96,1,6
Cc1ccc(CN2CCCN(Cc3cccc(NC(=O)c4ccc(Cl)c(Cl)c4)c3)CC2)cc1.O=C(O)C(F)(F)F,96,18,32
O=C(CCc1c[nH]cn1)Nc1cccc(-c2cccc(-c3nc4ccccc4[nH]3)c2)c1,100,25,8
COc1ccc(NC(=O)[C@H](CC(C)C)Nc2cc(C)nc(NCCc3ccc(F)cc3)n2)cc1.O=C(O)C(F)(F)F,100,79,1
CN(C)c1nc2cc(-n3cnc4cc(-c5ccc(Cl)cc5)sc4c3=O)ccc2n1CCCN1CCCC1.O=C(O)C(F)(F)F,97,73,99
CCCCNC(=N)c1ccc(OCCCCCOc2ccc(C(=N)NCCCC)cc2)cc1.Cl,99,99,19
CCCN(CCC)C(=O)c1cc(C(=O)N[C@@H](Cc2ccccc2)[C@H](O)CNCc2cccc(C(F)(F)F)c2)cc(N2CCCCS2(=O)=O)c1,99,74,0
O=C1NC(=O)C(c2ccc(Cl)cc2)=C1Nc1cccc(S(=O)(=O)C(F)(F)F)c1,99,51,1
N#Cc1ccc2[nH]c(-c3ccccc3)nc2c1,95,1,7
CCOc1ccccc1CNc1nccc(NCc2ccc(Cl)cc2Cl)n1,83,58,26
Cc1cc(N(C)C)nc(Nc2ccc(NC(=O)c3c(F)cccc3F)cc2)n1,94,45,50
COc1cccc(Nc2nc(Nc3cccc(C#N)c3)cc(C(F)(F)F)n2)c1,99,45,15
Cc1cccc2nc(-c3ccc(-c4cccc(CNCc5cccc(N)c5)c4)cc3)[nH]c12.O=C(O)C(F)(F)F,100,87,0
COc1ccc(-c2cnc(N)c(-c3ccc(C(N)=O)cc3)c2)cc1OC,96,98,11
FC(F)(F)CNc1nc(Nc2ccc3ncccc3c2)nc2[nH]ccc12.O=C(O)C(F)(F)F,87,83,37
O=C(Cc1cccc(Cl)c1)Nc1ccc(N2CCC(NCc3ccc4ncccc4c3)CC2)cc1,81,8,10
Cl.N#Cc1ccc(C=CC(=O)NC2CCC(CCN3CCc4ccc(-c5cnccn5)cc4CC3)CC2)cc1 (stereo not drawn),100,87,37
CC(Cc1ccc(NC(=O)c2ccc(CNCc3ccccc3)cc2)cc1)N(CCc1cccc(Cl)c1)C(=O)OC(C)(C)C (stereo not drawn),95,2,16
